These results are taken from PubChem BioAssay (EPA / NIEHS).

Records with an inconclusive call do not appear. Active and inactive are the calls of the source. Rule for the calls: active = hit-call score of the fitted dose curve at least 0.9, where 1 is the maximum; inconclusive = response in the unintended direction; inactive = score below 0.9.

In assay [1] the target is Peroxisome proliferator-activated receptor gamma (Homo sapiens) (UniProt P37231). In words: OT_PPARg_PPARgSRC1_0480: Odyssey Thera (OT) 8-hour Protein-Complementation Assay for Peroxisome Proliferator-activated Receptor Gamma / SRC-1 Co-activator (AID 2283387). In a few lines: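 Protein-fragment complementation in HEK293T: Venus YFP halves (residues 1-158, 159-239, mutated to IFP1/IFP2) fused to PPARg/SRC-1. 8 h exposure; N/C ratio at 488 nm; DMSO negative control.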
Peroxisome proliferator-activated receptor gamma (Homo sapiens), sequence (P37231 whole entry, looked up, the tested form may be a part): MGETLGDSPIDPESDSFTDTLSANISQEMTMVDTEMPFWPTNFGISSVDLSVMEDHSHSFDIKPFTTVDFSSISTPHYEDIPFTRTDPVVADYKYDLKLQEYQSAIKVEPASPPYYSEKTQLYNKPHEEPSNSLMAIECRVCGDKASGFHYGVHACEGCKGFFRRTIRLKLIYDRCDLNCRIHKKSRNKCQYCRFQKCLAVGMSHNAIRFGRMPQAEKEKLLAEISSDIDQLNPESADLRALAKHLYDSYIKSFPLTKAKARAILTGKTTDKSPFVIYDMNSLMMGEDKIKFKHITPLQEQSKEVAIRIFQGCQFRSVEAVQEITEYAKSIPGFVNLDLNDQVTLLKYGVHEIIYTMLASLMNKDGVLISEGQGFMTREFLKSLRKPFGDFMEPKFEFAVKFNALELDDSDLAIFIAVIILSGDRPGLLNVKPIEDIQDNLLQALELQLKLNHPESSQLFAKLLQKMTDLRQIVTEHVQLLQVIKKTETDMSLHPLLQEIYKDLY

The target is the same in assay [2]. In words: OT_PPARg_PPARgSRC1_1440: Odyssey Thera (OT) 24-hour Protein-Complementation Assay for Peroxisome Proliferator-activated Receptor Gamma/ SRC-1 Co-activator (AID 2283388). Put shortly:
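HEK293T transiently transfected with PPARg/SRC-1 split-Venus YFP fusions 48 h before dosing, then treated 24 h at 37C. Fixed cells imaged; nuclear/cytoplasmic 488 nm fluorescence ratio, gain of signal versus DMSO.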

Regarding `CN1CCc2cccc3c2[C@H]1Cc1ccc(O)c(O)c1-3`, the call in assay [1] and in assay [2] was inactive.
On to `CNC(=C[N+](=O)[O-])NCCSCc1ccc(CN(C)C)o1`, for which the call in assay [1] and in assay [2] was inactive.
Take `CC1COC(=O)O1` (stereo unspecified): the call in assay [1] and in assay [2] was inactive.
Regarding `COC(=O)c1cccc(C(=O)OC)c1`, the compound was classed as inactive in assay [1] and in assay [2].
For the compound `CC(=O)Oc1c(C)c(C)c2c(c1C)CC[C@@](C)(CCC[C@H](C)CCC[C@H](C)CCCC(C)C)O2`, the compound was classed as inactive in assay [1] and in assay [2].
As for `CCC(C)(C)C1CCC(=O)CC1`, the call in assay [1] and in assay [2] was inactive.
As to `CCCCCCCCCCOC(=O)c1ccccc1C(=O)OCCCCCCCC`, the compound was classed as inactive in assay [1] and in assay [2].
Consider `CCC(C)C1CCCCC1=O` (stereo unspecified), for which the compound was classed as inactive in assay [1] and in assay [2].
Regarding `CCC(C)COC(=O)CC(C)C` (stereo unspecified), the compound was called inactive in assay [1] and in assay [2].
In the case of `CC(=O)c1ccc(O)cc1`, the outcome in assay [1] and in assay [2] was inactive.
Consider `C1=COCCC1`, for which the outcome in assay [1] and in assay [2] was inactive.
For `CCC(C)(CCCC(C)C)OC(C)=O` (stereo unspecified), the result in assay [1] and in assay [2] was inactive.
As for `O=C(O)C1=NN(c2ccc(S(=O)(=O)O)cc2)C(=O)C1`, the compound was called inactive in assay [1] and in assay [2].
`CCCCCCCCCCCCS`: the compound was called inactive in assay [1] and in assay [2].
With `CC(C)CCCC(C)(C)O`, the compound was classed as inactive in assay [1] and in assay [2].
For `O=C(O)c1ccccc1O`, the compound was called inactive in assay [1] and in assay [2].
Take `CN(C)C`: the call in assay [1] and in assay [2] was inactive.
As for `CCCCOCCOCCO`, the result in assay [1] and in assay [2] was inactive.
Consider `CCCC(O)C(CC)CO` (stereo unspecified), for which the outcome in assay [1] and in assay [2] was inactive.
Regarding `C=C(C)C(=O)OCCC(C)OC(=O)C(=C)C` (stereo unspecified), the compound was called inactive in assay [1] and in assay [2].
In the case of `CC(CCO)CC(C)(C)C` (stereo unspecified), the call in assay [1] and in assay [2] was inactive.
For the compound `CCOCC(C)O` (stereo unspecified), the call in assay [1] and in assay [2] was inactive.
Turning to `O=C1OC2(c3ccc(O)cc3Oc3cc(O)ccc32)c2ccccc21`, the outcome in assay [1] and in assay [2] was inactive.
